# PubChem BioAssay (EPA / NIEHS)
# Records with an inconclusive call do not appear. Active and inactive are the calls of the source. The calls were made as follows: active = hit-call score of the fitted dose curve at least 0.9, where 1 is the maximum; inconclusive = response in the unintended direction; inactive = score below 0.9.
# Target: human Vitamin D Receptor (VDR), VDR (gene 7421) (UniProt P11473)
# Test: ATG_VDR_TRANS: Attagene TRANS-FACTORIAL HepG2 Assay for human Vitamin D Receptor (VDR) (AID 2283022)
# How it was run: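 RT-PCR/capillary electrophoresis read-out of reporter mRNA induction in transiently transfected HepG2; 24 h dosing; chimeric NR-Gal4 (TRANS format); gain-of-signal fit against DMSO baseline.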
# Chain of human Vitamin D Receptor (VDR), VDR (gene 7421) (P11473 whole entry, looked up): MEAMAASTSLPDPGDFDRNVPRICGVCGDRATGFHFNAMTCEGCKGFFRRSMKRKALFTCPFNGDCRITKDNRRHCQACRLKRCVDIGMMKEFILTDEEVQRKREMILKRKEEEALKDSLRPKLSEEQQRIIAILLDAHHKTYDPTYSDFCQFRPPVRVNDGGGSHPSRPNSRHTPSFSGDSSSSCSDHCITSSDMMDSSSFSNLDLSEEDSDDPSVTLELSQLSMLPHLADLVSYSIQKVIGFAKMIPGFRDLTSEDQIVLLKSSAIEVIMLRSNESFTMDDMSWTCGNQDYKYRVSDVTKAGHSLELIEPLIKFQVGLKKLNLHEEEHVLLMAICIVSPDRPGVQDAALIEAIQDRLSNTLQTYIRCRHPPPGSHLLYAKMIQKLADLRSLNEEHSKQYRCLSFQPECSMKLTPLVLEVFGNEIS
row,SMILES,outcome
1,CC1CCC(=O)C1=O (stereo not given),inactive
2,CC(C)COC(=O)CC(C(=O)OCC(C)C)S(=O)(=O)O (stereo not given),inactive
3,CC(C)(C)C1CCC(=O)CC1,inactive
4,CCCCOCC(C)O (stereo not given),inactive
5,O=C(O)/C=C/c1ccccc1,inactive
6,CCCc1ccc(O)c(OC)c1,inactive
7,Cc1c(C(=O)c2c[nH]n(C)c2=O)ccc(S(C)(=O)=O)c1C1=NOCC1,inactive
8,CC(C)c1cc(C(C)C)cc(C(C)C)c1,inactive
9,CCCCCCCCCCCC(=O)OCC,inactive
10,O=c1c(O)c(-c2ccc(O)cc2O)oc2cc(O)cc(O)c12,inactive
11,C=C(C)C(=O)OCC(O)COc1ccc(C(C)(C)c2ccc(OCC(O)COC(=O)C(=C)C)cc2)cc1 (stereo not given),inactive
12,NNS(=O)(=O)c1ccc(Oc2ccc(S(=O)(=O)NN)cc2)cc1,inactive
13,COC(=O)CC(C)CCC=C(C)C (stereo not given),inactive
14,CCCCOC(=O)C(C)CC (stereo not given),inactive
15,CC1=CCC2CC1C2(C)C (stereo not given),inactive
16,CCC(C)c1ccccc1 (stereo not given),inactive
17,N#Cc1ccc(C(c2ccc(C#N)cc2)n2cncn2)cc1,inactive
18,CCCCCCCCCCCCCC(=O)OC(C)C,inactive

row,SMILES,outcome
1,Cc1cc(C)c(C=O)c(C)c1,inactive
2,C=C[Si](OCCOC)(OCCOC)OCCOC,inactive
3,Nc1ccc(O)c([N+](=O)[O-])c1,inactive
4,CCCC=C(C=O)CC,inactive
5,CCCCCCCCCC(C)=O,inactive
6,CC(C)(C)NC(=O)[C@H]1CC[C@H]2[C@@H]3CC[C@H]4NC(=O)C=C[C@]4(C)[C@H]3CC[C@]12C,inactive
7,C[Si](C)(C)N[Si](C)(C)C,inactive
8,C=CC(C)(CCC=C(C)C)OC(=O)C=Cc1ccccc1 (stereo not given),inactive
9,C=Cc1cccc(C)c1,inactive
10,CC1=CC(C)C(C=O)CC1 (stereo not given),inactive
11,COc1cc(O)c(C(=O)c2ccccc2)cc1S(=O)(=O)O,inactive
12,COCC(=O)O,inactive
13,COc1ccc(-c2coc3cc(O)cc(O)c3c2=O)cc1,inactive
14,C=CCOC(=O)c1ccc(C(=O)OCC=C)c(C(=O)OCC=C)c1,inactive
15,CCC[Si](OC)(OC)OC,inactive
16,Cn1ccnc1,inactive
17,CCCCC(CC)COC(=O)/C=C/c1ccc(OC)cc1 (stereo not given),inactive
